Results taken from PubChem BioAssay AID1159580 (chemical genetic matrix, 2015).
Several values for one entry are separate records, joined by “and”; a condition that tells them apart may be missing. Identical values can stand only once. In all, about 5,500 compounds went through this assay and about 2,000 (36%) were called active. About 18% were inconclusive and are not listed. Rule as the data show it: active = normalized growth mostly below about 0.91 (no sharp cut-off); inconclusive = no clear call, values can overlap the other calls; inactive = mostly above about 0.92. This is one part of the list.

Experiment: chemical genetic growth profiling, strain panel (AID 1159580);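 also: tested at 20 µM; growth read once vehicle control cultures reached saturation at 30 °C; 1 = growth at the plate median or of vehicle wells; lower values mean less growth of the strain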
Conditions: S. cerevisiae deletion strains, growth OD

Measured: normalized growth

COc1cc(OC)c2ccc(=O)oc2c1
active: locus YDR195W, strain ref2 1.19 [resistant] | locus YDR392W, strain spt3, hits give low values 0.736 | locus YER155C, strain BEM2 (second series), hits give low values 0.661 | locus YGL240W, strain doc1, hits give low values 0.868
inactive: locus YAL013W, strain DEP1, hits give low values 1.01 | locus YAL021C, strain ccr4, hits give low values 1 | locus YAL026C, strain drs2, hits give low values 0.964 | locus YAL030W, strain snc1, hits give low values 0.976 | locus YBL061C, strain skt5, hits give low values 0.966 | locus YBR009C, strain hhf1, hits give low values 0.935 | locus YBR021W, strain FUR4, hits give low values 0.949 | locus YBR023C, strain chs3, hits give low values 0.964 | locus YBR171W, strain sec66, hits give low values 0.972 | locus YBR229C, strain ROT2, hits give low values 1.01 | locus YBR231C, strain swc5, hits give low values 0.963 | locus YBR279W, strain paf1, hits give low values 0.973 | locus YCL011C, strain gbp2, hits give low values 0.962 | locus YCL016C, strain dcc1, hits give low values 0.968 | locus YCL029C, strain bik1, hits give low values 1 | locus YCL061C, strain MRC1, hits give low values 0.974 | locus YCL069W, strain vba3, hits give low values 0.992 | locus YCR088W, strain abp1, hits give low values 0.984 | locus YDL005C, strain med2, hits give low values 0.987 | locus YDL035C, strain GPR1, hits give low values 0.99 | locus YDL040C, strain nat1, hits give low values 0.974 | locus YDL074C, strain BRE1, hits give low values 0.979 | locus YDL101C, strain DUN1, hits give low values 1.01 | locus YDL134C, strain PPH21, hits give low values 0.992 | locus YDL185W, strain tfp1, hits give low values 0.982 | locus YDL192W, strain arf1, hits give low values 0.988 | locus YDR001C, strain nth1, hits give low values 0.975 | locus YDR069C, strain doa4, hits give low values 0.951 | locus YDR101C, strain arx1, hits give low values 0.994 | locus YDR137W, strain rgp1, hits give low values 0.922 | locus YDR150W, strain NUM1, hits give low values 1 | locus YDR159W, strain sac3, hits give low values 0.971 | locus YDR162C, strain NBP2, hits give low values 1 | locus YDR297W, strain sur2, hits give low values 0.978 | locus YDR318W, strain mcm21, hits give low values 1 | locus YDR334W, strain swr1, hits give low values 0.962 | locus YDR335W, strain msn5, hits give low values 0.974 | locus YDR388W, hits give low values 1.01 | locus YDR502C, strain sam2, hits give low values 0.989 | locus YEL003W, strain gim4, hits give low values 0.973 | locus YEL037C, strain rad23, hits give low values 0.961 | locus YEL061C, strain CIN8 (second series), hits give low values 0.964 | locus YEL061C, strain CIN8, hits give low values 1 | locus YER015W, strain faa2, hits give low values 0.973 | locus YER016W, strain bim1, hits give low values 0.975 | locus YER110C, hits give low values 0.983 | locus YER111C, strain swi4, hits give low values 0.965 | locus YER155C, strain BEM2, hits give low values 0.999 | locus YER167W, strain BCK2, hits give low values 1.02 | locus YFR010W, strain ubp6, hits give low values 0.951 | locus YGL078C, strain dbp3, hits give low values 0.995 | locus YGL086W, strain mad1, hits give low values 1 | locus YGL167C, strain pmr1, hits give low values 0.965 | locus YGL173C, strain kem1, hits give low values 0.945 | locus YGL227W, strain vid30, hits give low values 0.974 | locus YGL248W, strain PDE1, hits give low values 1.01 | locus YGL253W, strain hxk2, hits give low values 0.974 | locus YGR078C, strain PAC10, hits give low values 0.989 | locus YGR135W, strain pre9, hits give low values 0.977 | locus YGR229C, strain SMI1, hits give low values 0.993 | locus YGR252W, strain gcn5, hits give low values 0.846 | locus YHR013C, strain ard1, hits give low values 0.944 | locus YHR027C, strain rpn1, hits give low values 0.981 | locus YHR030C, strain SLT2, hits give low values 1.01 and 0.997 | locus YHR079C, strain IRE1 (second series), hits give low values 1.01 | locus YHR079C, strain IRE1, hits give low values 0.989 | locus YHR094C, strain hxt1, hits give low values 1 | locus YHR129C, strain ARP1, hits give low values 1.01 | locus YHR142W, strain chs7, hits give low values 0.955 | locus YHR200W, strain rpn10, hits give low values 0.988 | locus YIL066C, strain RNR3, hits give low values 1.01 | locus YIL073C, strain SPO22, hits give low values 0.982 | locus YIL125W, strain kgd1, hits give low values 1 | locus YIR030C, strain dcg1, hits give low values 1 | locus YJL092W, strain hpr5, hits give low values 0.972 | locus YJL095W, strain BCK1 (second series), hits give low values 0.98 | locus YJL095W, strain BCK1, hits give low values 0.985 and 1.01 | locus YJL115W, strain asf1, hits give low values 0.969 | locus YJL129C, strain trk1, hits give low values 0.995 | locus YJL134W, strain LCB3, hits give low values 1.01 | locus YJL154C, strain vps35, hits give low values 0.984 | locus YJL164C, strain tpk1, hits give low values 0.962 | locus YJL166W, strain qcr8, hits give low values 0.945 | locus YJL168C, strain set2, hits give low values 1 | locus YJL187C, strain SWE1 (second series), hits give low values 1.01 | locus YJL187C, strain SWE1, hits give low values 0.97 | locus YJR043C, strain POL32, hits give low values 0.993 | locus YJR066W, strain TOR1, hits give low values 0.958
